In PubChem BioAssay (NCI):
Compounds without any hit were thinned out: in the full panel of roughly 83,000, 20% have a hit.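 Single-dose data. Exposure time 48 hours. Values below 10 considered active.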 Unmarked numbers belong to inactive results. Calls of active or inactive are those of the source.

Legend:
Assay in all cases: NCI-60 one-dose screen, 48 h (100 = growth as untreated, 0 = no growth, -100 = all killed)
Conditions in all cases: 10 µM unless noted
SR leukemia = test system: SR leukemia
RPMI-8226 leukemia = test system: RPMI-8226 leukemia
OVCAR-8 ovarian = test system: OVCAR-8 ovarian
OVCAR-5 ovarian = test system: OVCAR-5 ovarian
OVCAR-4 ovarian = test system: OVCAR-4 ovarian
SK-OV-3 ovarian = test system: SK-OV-3 ovarian
IGROV1 ovarian = test system: IGROV1 ovarian
OVCAR-3 ovarian = test system: OVCAR-3 ovarian
HS 578T breast = test system: HS 578T breast
NCI/ADR-RES ovarian = test system: NCI/ADR-RES ovarian

Row | SMILES | growth (SR leukemia) | growth (RPMI-8226 leukemia) | growth (OVCAR-8 ovarian) | growth (OVCAR-5 ovarian) | growth (OVCAR-4 ovarian) | growth (SK-OV-3 ovarian) | growth (IGROV1 ovarian) | growth (OVCAR-3 ovarian) | growth (HS 578T breast) | growth (NCI/ADR-RES ovarian)
1 | COc1cc(C2=NN(C(C)=O)C(c3cc(OC)c(OC)c(OC)c3)C2)ccc1O (stereo not given) | 15.6% | -27.5% (active) | 24.7% | 34% | 35.3% | 30.3% | 2.82% (active) | -51.9% (active) | -1.42% (active) | -55.4% (active)
2 | Nc1c(C(=O)Nc2cccc3cnccc23)sc2nc3c(cc12)C(=O)CCC3 | 59.5% | 88.9% | 100% | 107% | 102% | 96.5% | 87.9% | 93.4% | 84.3% | 102%
3 | CCOC(=O)CSc1nc2ccccc2c(=O)n1Cc1ccc(S(N)(=O)=O)cc1 | 99.6% | 98.2% | 101% | 97.5% | 116% | 107% | 105% | 112% | 97.9% | 104%
4 | COc1cc2c(=O)n(CCN(C)C)c3c4cc5c(cc4ccc3c2cc1OC)OCO5 | 2.29% (active) | -27.7% (active) | 11.4% | -17.5% (active) | 5.11% (active) | -5.08% (active) | -16% (active) | -41.9% (active) | 9.24% (active) | 2.87% (active)
5 | Cc1cccc(NC(=O)Nc2ccc(-c3ccc4c(c3)NC(=O)/C4=C\c3ccc[nH]3)cc2)c1 | 23.6% | 91.4% | 105% | 96.3% | 73.4% | 90.5% | 78% | 103% | 95.7% | 93.8%
6 | COc1ccc(C(=O)C2C(C#N)C(C#N)C3c4ccccc4C=CN23)cc1 (stereo not given) | 105% | 73.1% | -4.32% (active) | 101% | 62.9% | 93.6% | 81% | 92.2% | 95.1% | 87.9%
7 | c1ccc(-c2cn3c(ccc4ccccc43)n2)cc1 | 20.9% | 62.5% | 71.4% | 77.2% | 91.5% | 77.1% | 49.3% | 56.3% | 67.8% | 35.7%
8 | CCOC(=O)[C@@H]1CCCN(S(=O)(=O)c2ccc(S(=O)(=O)N(CC)CC)c(F)c2)C1 | 60.1% | 61% | 77.8% | 95.5% | 75.5% | 82.4% | 93.5% | 88% | 93.5% | 47.2%
9 | CCCCCCCCCCCCCCCC[N+]1(C)CCN(SN2CC[N+](C)(CCCCCCCCCCCCCCCC)CC2)CC1 | 26.8% | 26.3% | 67.2% | 50% | 74.6% | 124% | -18.9% (active) | 59.7% | 88.2% | 96.3%
10 | CC(C)(C)CC(C)(C)n1nnnc1C(NC12CC3CC(CC(C3)C1)C2)c1ccccc1 (stereo not given) | 80.3% | 68.8% | 96% | 103% | 88.4% | 120% | 87.1% | 98.1% | 99.9% | 86.1%
11 | COc1cc(NC(C)CCCNC(=O)CCC(=O)NCCCNCCCCCCCCNCCCNC(=O)CCC(=O)NCCCC(C)Nc2cc(OC)cc3cccnc23)c2ncccc2c1 (stereo not given) | 107% | 53.5% | 70.6% | 66.8% | 18.1% | 97.9% | 59.1% | 39.8% | 75% | 91.7%
12 | N#CC1C(C#N)C(C(=O)c2ccc(Br)cc2)N2c3ccccc3C=CC12 (stereo not given) | 34.9% | 94.1% | 90.9% | 55.2% | 43.7% | 79.4% | 39.7% | 75.5% | 77.6% | 64.1%
